# Tests used:
# [1] = target: 5'-AMP-activated protein kinase catalytic subunit alpha-2 (Homo sapiens) (UniProt P54646); conditions: at 1 µM
# [2] = target: T1, NUAK family SNF1-like kinase 1 (Homo sapiens) (UniProt O60285); conditions: at 0.1 µM
# T1 sequence (whole entry): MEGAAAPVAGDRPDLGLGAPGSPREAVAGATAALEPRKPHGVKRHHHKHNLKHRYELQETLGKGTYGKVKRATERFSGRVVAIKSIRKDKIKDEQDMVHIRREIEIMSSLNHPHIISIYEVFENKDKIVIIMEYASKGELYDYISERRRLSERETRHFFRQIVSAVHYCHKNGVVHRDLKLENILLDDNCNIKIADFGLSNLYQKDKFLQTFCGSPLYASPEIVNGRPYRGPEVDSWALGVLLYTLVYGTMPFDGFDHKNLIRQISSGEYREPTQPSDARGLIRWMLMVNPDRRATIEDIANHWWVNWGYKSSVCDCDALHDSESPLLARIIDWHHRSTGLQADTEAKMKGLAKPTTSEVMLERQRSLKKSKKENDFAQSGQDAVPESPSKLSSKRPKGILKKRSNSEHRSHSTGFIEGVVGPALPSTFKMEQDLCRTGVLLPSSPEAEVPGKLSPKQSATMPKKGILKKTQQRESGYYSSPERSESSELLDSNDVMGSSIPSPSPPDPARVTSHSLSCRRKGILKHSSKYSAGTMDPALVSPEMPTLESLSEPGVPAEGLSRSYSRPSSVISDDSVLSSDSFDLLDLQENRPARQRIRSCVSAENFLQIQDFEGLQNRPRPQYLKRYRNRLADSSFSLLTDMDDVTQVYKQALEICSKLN
# [3] = target: T1, NUAK family SNF1-like kinase 1 (Homo sapiens); conditions: at 1 µM
# [4] = target: T2, Serine/threonine-protein kinase BRSK1 (Homo sapiens) (UniProt Q8TDC3); conditions: at 0.1 µM
# T2 sequence (whole entry): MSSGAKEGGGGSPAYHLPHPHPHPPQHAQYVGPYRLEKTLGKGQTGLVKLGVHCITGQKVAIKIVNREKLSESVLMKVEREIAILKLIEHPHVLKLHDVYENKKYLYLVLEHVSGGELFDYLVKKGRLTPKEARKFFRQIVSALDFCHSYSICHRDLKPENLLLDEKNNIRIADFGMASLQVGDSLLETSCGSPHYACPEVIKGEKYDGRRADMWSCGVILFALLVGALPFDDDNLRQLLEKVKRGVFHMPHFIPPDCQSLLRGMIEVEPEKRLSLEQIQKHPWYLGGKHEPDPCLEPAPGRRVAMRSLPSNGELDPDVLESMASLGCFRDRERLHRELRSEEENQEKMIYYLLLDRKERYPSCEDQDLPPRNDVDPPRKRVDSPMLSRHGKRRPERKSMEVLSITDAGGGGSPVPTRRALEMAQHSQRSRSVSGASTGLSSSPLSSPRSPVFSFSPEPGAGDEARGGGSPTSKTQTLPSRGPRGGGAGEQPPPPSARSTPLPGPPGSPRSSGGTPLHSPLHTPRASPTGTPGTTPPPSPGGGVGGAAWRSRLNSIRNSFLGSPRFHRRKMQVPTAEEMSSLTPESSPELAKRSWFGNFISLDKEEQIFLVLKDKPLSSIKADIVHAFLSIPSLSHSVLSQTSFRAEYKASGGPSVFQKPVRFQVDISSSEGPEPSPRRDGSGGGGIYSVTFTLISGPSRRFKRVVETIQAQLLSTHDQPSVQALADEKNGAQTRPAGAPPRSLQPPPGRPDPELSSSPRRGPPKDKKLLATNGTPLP
# [5] = target: T2, Serine/threonine-protein kinase BRSK1 (Homo sapiens); conditions: at 1 µM
# [6] = target: T3, Serine/threonine-protein kinase BRSK2 (Homo sapiens) (UniProt Q8IWQ3); conditions: at 0.1 µM
# T3 sequence (whole entry): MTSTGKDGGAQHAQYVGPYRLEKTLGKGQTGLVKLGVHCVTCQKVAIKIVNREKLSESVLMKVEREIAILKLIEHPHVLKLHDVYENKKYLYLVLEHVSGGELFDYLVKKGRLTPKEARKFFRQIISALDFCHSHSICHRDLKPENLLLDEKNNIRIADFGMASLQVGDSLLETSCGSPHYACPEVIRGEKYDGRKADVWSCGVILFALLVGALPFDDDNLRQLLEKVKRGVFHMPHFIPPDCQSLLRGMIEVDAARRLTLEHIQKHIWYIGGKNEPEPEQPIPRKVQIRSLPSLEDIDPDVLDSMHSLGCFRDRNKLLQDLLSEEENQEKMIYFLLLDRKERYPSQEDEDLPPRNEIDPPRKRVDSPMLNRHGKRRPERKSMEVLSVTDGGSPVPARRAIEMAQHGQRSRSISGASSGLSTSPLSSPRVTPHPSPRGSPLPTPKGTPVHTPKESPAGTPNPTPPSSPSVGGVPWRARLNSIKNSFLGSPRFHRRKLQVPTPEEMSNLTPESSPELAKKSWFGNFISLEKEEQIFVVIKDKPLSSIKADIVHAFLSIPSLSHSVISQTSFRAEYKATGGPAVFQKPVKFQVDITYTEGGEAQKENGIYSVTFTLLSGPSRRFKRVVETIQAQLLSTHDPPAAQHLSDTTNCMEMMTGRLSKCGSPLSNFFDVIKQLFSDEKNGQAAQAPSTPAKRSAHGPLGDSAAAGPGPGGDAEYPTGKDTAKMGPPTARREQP
# [7] = target: T3, Serine/threonine-protein kinase BRSK2 (Homo sapiens); conditions: at 1 µM
# [8] = target: Calcium/calmodulin-dependent protein kinase type 1D (Homo sapiens) (UniProt Q8IU85); conditions: at 0.1 µM
# Calcium/calmodulin-dependent protein kinase type 1D (Homo sapiens), sequence (Q8IU85 whole entry, looked up): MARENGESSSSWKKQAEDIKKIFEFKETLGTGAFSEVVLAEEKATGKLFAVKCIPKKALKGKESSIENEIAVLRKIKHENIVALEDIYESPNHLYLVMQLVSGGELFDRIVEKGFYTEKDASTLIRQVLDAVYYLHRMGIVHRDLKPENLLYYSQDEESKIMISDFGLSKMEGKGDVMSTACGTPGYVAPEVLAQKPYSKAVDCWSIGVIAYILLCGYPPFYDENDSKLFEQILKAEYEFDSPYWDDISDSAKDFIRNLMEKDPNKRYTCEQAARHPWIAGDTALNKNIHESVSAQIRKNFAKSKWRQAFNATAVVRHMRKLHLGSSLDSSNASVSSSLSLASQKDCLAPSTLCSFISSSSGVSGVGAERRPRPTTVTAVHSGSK
# [9] = target: Calcium/calmodulin-dependent protein kinase type 1D (Homo sapiens) (UniProt Q8IU85); conditions: at 1 µM
# [10] = target: Calcium/calmodulin-dependent protein kinase type II subunit alpha (Homo sapiens) (UniProt Q9UQM7); conditions: at 0.1 µM
# Calcium/calmodulin-dependent protein kinase type II subunit alpha (Homo sapiens), sequence (Q9UQM7 whole entry): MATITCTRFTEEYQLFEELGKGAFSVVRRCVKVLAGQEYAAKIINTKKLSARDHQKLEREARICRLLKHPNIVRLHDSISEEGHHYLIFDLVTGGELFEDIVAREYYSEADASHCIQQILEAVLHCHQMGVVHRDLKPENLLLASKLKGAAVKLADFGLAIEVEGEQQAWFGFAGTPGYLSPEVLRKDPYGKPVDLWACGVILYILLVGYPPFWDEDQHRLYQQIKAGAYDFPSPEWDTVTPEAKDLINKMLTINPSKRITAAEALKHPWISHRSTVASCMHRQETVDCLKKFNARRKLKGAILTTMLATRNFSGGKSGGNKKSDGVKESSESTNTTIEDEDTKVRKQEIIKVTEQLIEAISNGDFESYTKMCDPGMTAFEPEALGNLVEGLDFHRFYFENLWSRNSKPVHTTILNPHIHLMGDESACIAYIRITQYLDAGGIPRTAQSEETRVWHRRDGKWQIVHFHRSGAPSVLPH
# [11] = target: Calcium/calmodulin-dependent protein kinase type II subunit alpha (Homo sapiens) (UniProt Q9UQM7); conditions: at 1 µM
# [12] = target: Calcium/calmodulin-dependent protein kinase type II subunit delta (Homo sapiens) (UniProt Q13557); conditions: at 0.1 µM
# Calcium/calmodulin-dependent protein kinase type II subunit delta (Homo sapiens), sequence (Q13557 whole entry): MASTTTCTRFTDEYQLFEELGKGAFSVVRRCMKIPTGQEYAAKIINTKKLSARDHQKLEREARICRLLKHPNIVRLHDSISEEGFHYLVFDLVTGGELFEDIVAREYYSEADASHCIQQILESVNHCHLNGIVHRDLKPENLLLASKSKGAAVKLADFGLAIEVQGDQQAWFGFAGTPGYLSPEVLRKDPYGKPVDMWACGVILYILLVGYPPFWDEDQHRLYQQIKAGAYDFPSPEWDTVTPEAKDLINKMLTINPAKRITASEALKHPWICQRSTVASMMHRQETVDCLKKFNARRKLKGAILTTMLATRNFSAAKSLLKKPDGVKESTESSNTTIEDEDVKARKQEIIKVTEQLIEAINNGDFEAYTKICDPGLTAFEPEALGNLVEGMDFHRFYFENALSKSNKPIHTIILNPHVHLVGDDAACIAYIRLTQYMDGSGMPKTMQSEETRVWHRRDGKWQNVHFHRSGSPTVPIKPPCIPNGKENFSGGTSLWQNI
# [13] = target: Calcium/calmodulin-dependent protein kinase type II subunit delta (Homo sapiens) (UniProt Q13557); conditions: at 1 µM
# [14] = target: T4, Calcium/calmodulin-dependent protein kinase type IV (Homo sapiens) (UniProt Q16566); conditions: at 0.1 µM
# T4 sequence (whole entry): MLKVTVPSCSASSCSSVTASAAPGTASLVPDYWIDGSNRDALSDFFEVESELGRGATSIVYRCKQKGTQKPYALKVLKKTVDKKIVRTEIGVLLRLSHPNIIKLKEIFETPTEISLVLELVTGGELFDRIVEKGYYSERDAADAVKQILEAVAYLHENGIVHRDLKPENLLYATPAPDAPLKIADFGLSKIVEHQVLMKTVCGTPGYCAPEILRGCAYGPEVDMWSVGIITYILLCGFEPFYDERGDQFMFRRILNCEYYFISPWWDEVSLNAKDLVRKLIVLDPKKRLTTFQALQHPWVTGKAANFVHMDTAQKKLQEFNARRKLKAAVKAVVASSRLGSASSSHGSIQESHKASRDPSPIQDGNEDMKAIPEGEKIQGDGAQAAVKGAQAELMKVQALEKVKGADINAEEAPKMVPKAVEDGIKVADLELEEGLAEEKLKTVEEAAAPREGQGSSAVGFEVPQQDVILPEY
# [15] = target: T4, Calcium/calmodulin-dependent protein kinase type IV (Homo sapiens); conditions: at 1 µM
# [16] = target: T5, Serine/threonine-protein kinase Chk1 (Homo sapiens) (UniProt O14757); conditions: at 0.1 µM
# T5 sequence (whole entry): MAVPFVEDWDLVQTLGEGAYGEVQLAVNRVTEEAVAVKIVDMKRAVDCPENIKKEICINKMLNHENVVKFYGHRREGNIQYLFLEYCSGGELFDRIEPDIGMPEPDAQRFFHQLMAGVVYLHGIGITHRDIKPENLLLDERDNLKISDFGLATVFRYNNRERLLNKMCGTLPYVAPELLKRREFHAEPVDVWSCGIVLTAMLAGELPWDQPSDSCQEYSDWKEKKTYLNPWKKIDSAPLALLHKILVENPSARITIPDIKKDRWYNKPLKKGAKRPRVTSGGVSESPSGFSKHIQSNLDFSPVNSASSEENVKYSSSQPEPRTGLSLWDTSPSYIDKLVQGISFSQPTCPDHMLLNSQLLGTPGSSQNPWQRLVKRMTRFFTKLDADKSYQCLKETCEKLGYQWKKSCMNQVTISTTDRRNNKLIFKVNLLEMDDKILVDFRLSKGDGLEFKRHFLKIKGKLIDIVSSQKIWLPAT
# [17] = target: T5, Serine/threonine-protein kinase Chk1 (Homo sapiens); conditions: at 1 µM
# [18] = target: Serine/threonine-protein kinase Chk2 (Homo sapiens) (UniProt O96017); conditions: at 0.1 µM
# Serine/threonine-protein kinase Chk2 (Homo sapiens), sequence (O96017 whole entry): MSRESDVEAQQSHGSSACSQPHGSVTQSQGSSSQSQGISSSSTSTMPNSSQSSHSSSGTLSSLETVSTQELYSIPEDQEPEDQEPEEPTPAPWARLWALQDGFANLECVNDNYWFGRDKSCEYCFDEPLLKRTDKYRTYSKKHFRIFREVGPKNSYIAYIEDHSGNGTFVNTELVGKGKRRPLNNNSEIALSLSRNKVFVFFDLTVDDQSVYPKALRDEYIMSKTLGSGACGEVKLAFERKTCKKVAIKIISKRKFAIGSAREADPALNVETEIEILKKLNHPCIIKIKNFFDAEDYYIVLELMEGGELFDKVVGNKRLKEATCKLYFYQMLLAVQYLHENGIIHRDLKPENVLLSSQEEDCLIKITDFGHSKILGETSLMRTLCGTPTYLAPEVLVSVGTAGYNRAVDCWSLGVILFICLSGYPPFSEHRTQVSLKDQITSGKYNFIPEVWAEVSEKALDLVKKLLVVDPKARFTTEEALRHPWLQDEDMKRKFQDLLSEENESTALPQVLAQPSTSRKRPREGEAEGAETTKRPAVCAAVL
# [19] = target: Serine/threonine-protein kinase Chk2 (Homo sapiens) (UniProt O96017); conditions: at 1 µM
# [20] = target: Death-associated protein kinase 1 (Homo sapiens) (UniProt P53355); conditions: at 0.1 µM;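 also: reported figure is the mean inhibition of DAPK1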
# Death-associated protein kinase 1 (Homo sapiens), sequence (P53355 whole entry, looked up): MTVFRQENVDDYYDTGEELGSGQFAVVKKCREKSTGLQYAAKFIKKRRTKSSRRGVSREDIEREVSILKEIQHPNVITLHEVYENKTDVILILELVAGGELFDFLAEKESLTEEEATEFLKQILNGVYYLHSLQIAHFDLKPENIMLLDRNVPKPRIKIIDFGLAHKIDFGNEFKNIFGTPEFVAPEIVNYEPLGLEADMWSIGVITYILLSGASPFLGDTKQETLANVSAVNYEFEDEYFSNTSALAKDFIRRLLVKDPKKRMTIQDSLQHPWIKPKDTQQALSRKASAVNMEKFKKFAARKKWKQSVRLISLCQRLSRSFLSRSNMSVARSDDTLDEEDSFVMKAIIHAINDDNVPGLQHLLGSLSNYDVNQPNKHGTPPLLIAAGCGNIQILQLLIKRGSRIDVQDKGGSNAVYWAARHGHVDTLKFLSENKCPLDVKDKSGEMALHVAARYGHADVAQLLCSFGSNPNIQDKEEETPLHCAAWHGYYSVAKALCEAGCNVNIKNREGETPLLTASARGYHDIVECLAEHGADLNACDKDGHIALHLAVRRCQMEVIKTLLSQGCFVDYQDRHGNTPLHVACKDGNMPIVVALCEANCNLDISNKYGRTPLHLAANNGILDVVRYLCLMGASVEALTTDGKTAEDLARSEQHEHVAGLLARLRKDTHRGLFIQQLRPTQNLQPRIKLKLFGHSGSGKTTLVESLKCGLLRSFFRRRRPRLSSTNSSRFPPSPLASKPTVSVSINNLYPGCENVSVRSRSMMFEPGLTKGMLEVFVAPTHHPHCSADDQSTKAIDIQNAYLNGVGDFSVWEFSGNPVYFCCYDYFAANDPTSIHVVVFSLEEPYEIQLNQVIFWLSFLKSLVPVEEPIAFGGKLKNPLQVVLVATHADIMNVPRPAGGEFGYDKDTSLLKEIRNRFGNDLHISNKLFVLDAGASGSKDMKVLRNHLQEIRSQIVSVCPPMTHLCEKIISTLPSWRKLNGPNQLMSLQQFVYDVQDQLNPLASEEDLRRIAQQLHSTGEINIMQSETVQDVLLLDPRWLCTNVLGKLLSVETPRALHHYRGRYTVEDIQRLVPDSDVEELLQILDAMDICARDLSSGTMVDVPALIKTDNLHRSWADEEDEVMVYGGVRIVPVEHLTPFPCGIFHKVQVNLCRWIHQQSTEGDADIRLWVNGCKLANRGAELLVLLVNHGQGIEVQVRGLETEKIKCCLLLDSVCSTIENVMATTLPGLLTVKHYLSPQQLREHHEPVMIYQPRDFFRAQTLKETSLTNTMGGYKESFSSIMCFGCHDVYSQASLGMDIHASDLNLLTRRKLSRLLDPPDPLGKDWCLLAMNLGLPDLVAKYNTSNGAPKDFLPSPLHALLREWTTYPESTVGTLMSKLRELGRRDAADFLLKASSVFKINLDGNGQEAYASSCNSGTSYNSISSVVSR
# 5'-AMP-activated protein kinase catalytic subunit alpha-2 (Homo sapiens), sequence (P54646 whole entry, looked up): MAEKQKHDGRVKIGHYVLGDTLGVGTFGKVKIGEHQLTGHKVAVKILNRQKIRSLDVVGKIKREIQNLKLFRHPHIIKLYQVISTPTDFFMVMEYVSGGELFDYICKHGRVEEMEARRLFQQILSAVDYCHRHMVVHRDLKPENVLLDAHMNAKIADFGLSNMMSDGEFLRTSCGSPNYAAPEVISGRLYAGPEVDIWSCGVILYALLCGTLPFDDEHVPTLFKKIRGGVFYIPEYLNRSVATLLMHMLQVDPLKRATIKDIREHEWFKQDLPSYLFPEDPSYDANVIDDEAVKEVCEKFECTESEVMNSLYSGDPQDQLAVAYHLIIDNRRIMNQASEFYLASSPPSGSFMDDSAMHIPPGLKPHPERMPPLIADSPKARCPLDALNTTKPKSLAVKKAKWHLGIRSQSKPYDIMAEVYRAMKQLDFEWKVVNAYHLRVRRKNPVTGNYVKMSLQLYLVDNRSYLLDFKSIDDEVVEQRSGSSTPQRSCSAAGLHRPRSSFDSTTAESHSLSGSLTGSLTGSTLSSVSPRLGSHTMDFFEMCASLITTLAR
smiles,measurement,setting,value
NS(=O)(=O)c1cccc(N/C=C2\C(=O)Nc3ccccc32)c1,inhibition,[1],11.2%
same,inhibition,[2],5.37%
same,inhibition,[3],35.8%
same,inhibition,[4],4.66%
same,inhibition,[5],17.9%
same,inhibition,[6],5.23%
same,inhibition,[7],26%
same,inhibition,[8],0.94%
same,inhibition,[9],3.7%
same,inhibition,[10],3.94%
same,inhibition,[11],8.27%
same,inhibition,[12],5.11%
same,inhibition,[13],16.3%
same,inhibition,[14],1.25%
same,inhibition,[15],2.86%
same,inhibition,[16],9.31%
same,inhibition,[17],14.3%
same,inhibition,[18],10.6%
same,inhibition,[19],32.8%
same,inhibition,[20],10.6%
Cc1nnc(-c2cccc(-c3ccc(C(=O)NCC4CC4)cc3)c2)o1,inhibition,[1],4.4%
same,inhibition,[2],3.1%
same,inhibition,[3],2.61%
same,inhibition,[4],0.57%
same,inhibition,[5],2.35%
same,inhibition,[6],6.6%
same,inhibition,[7],3.96%
same,inhibition,[8],-0.22%
same,inhibition,[9],0.22%
same,inhibition,[10],5.78%
same,inhibition,[11],3.99%
same,inhibition,[12],3.26%
same,inhibition,[13],6.04%
same,inhibition,[14],-2.72%
same,inhibition,[15],-2.97%
same,inhibition,[16],4.9%
same,inhibition,[17],5.14%
same,inhibition,[18],3.86%
same,inhibition,[19],4.86%
same,inhibition,[20],5.32%
CN(c1ccc(NC(=O)NCCN2CCOCC2)cc1)c1ccnc(Nc2ccc(CS(C)(=O)=O)cc2)n1,inhibition,[1],4.4%
same,inhibition,[2],8.2%
same,inhibition,[3],41.6%
same,inhibition,[4],-2.24%
same,inhibition,[5],4.74%
same,inhibition,[6],2.43%
same,inhibition,[7],5.48%
same,inhibition,[8],-0.41%
same,inhibition,[9],0.15%
same,inhibition,[10],1.72%
same,inhibition,[11],1.11%
same,inhibition,[12],1.06%
same,inhibition,[13],3.97%
same,inhibition,[14],-3.18%
same,inhibition,[15],-5.39%
same,inhibition,[16],4.02%
same,inhibition,[17],3.14%
same,inhibition,[18],2.01%
same,inhibition,[19],6.85%
same,inhibition,[20],4.05%
CS(=O)(=O)CCNCc1ccc(-c2ccc3ncnc(Nc4ccc(OCc5cccc(C(F)(F)F)c5)cc4)c3c2)o1,inhibition,[1],3.3%
same,inhibition,[2],0.13%
same,inhibition,[3],6.75%
same,inhibition,[4],4%
same,inhibition,[5],4.04%
same,inhibition,[6],4.95%
same,inhibition,[7],9.19%
same,inhibition,[8],-0.93%
same,inhibition,[9],0.88%
same,inhibition,[10],1.38%
same,inhibition,[11],2.36%
same,inhibition,[12],3.02%
same,inhibition,[13],7.55%
same,inhibition,[14],-2.56%
same,inhibition,[15],-0.39%
same,inhibition,[16],5.09%
same,inhibition,[17],7.64%
same,inhibition,[18],4.17%
same,inhibition,[19],5.4%
same,inhibition,[20],6.71%
CS(=O)(=O)Nc1ccc(-c2cc(-c3ccccc3)cc(C(N)=O)c2N)cc1,inhibition,[1],1.49%
same,inhibition,[2],-2.25%
same,inhibition,[3],1.62%
same,inhibition,[4],-0.36%
same,inhibition,[5],-0.05%
same,inhibition,[6],0.92%
same,inhibition,[7],2.21%
same,inhibition,[8],-0.99%
same,inhibition,[9],-0.47%
same,inhibition,[10],-1.51%
same,inhibition,[11],-1.32%
same,inhibition,[12],0.44%
same,inhibition,[13],1.39%
same,inhibition,[14],-3.34%
same,inhibition,[15],-0.72%
same,inhibition,[16],3.76%
same,inhibition,[17],0.63%
same,inhibition,[18],1.07%
same,inhibition,[19],1.94%
same,inhibition,[20],2.28%
Fc1cccc(COc2ccc(Nc3ncncc3C#Cc3ccccc3)cc2Cl)c1,inhibition,[1],2.35%
same,inhibition,[2],1.2%
same,inhibition,[3],3.38%
same,inhibition,[4],-0.12%
same,inhibition,[5],3.27%
same,inhibition,[6],0.86%
same,inhibition,[7],4.6%
same,inhibition,[8],-0.31%
same,inhibition,[9],-0.49%
same,inhibition,[10],4.42%
same,inhibition,[11],3.65%
same,inhibition,[12],2.79%
same,inhibition,[13],2.05%
same,inhibition,[14],-2.29%
same,inhibition,[15],-4.84%
same,inhibition,[16],3.29%
same,inhibition,[17],5.99%
same,inhibition,[18],3.47%
same,inhibition,[19],5.22%
same,inhibition,[20],5.08%
CCN1CCC(C(=O)Nc2n[nH]c3nnc(-c4cccc(F)c4F)cc23)CC1,inhibition,[1],3.06%
same,inhibition,[2],3.72%
same,inhibition,[3],5.44%
same,inhibition,[4],-0.16%
same,inhibition,[5],1.41%
same,inhibition,[6],1.7%
same,inhibition,[7],3.77%
same,inhibition,[8],0.68%
same,inhibition,[9],0.83%
same,inhibition,[10],-1.94%
same,inhibition,[11],-1.33%
same,inhibition,[12],-0.8%
same,inhibition,[13],-0.61%
same,inhibition,[14],0.3%
same,inhibition,[15],-1.03%
same,inhibition,[16],-2.25%
same,inhibition,[17],0.59%
same,inhibition,[18],-0.57%
same,inhibition,[19],0.65%
same,inhibition,[20],-0.72%

# From ChEMBL document CHEMBL1961873, “Compounds: GSK PKIS; Assays: Nanosyn kinase panel” (2012)
